Experimental data taken from PubChem BioAssay (EPA / NIEHS).
The source made the active and inactive calls. How the source made its calls: active means hit-call score of the fitted dose curve at least 0.9, where 1 is the maximum; inactive means score below 0.9.

How the values were obtained:
[1] = read-out: Vascular cell adhesion molecule 1 (VCAM1), VCAM1 (gene 7412); assay: BSK_CASM3C_VCAM1: BioMAP Diversity Plus: CASM3C Assay for Vascular cell adhesion molecule 1 (VCAM1) Biomarker Activity (AID 2283055); conditions: primary human coronary artery smooth muscle cells; actives raise or lower the signal;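 further: VCAM-1 protein level quantified by ELISA on the cells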
[2] = read-out: Collagen III, COL3A1 (gene 1281); assay: BSK_hDFCGF_CollagenIII: BioMAP Diversity Plus: hDFCGF Assay for Collagen III Biomarker Activity (AID 2283056); conditions: primary human foreskin fibroblasts; actives raise or lower the signal
How it was run: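 ELISA read-out of collagen III from human skin fibroblast cultures sampled 24 h post-dosing. Values were derived by bidirectional fitting relative to the DMSO vehicle control.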

[3] = read-out: Epidermal growth factor receptor (EGFR), EGFR (gene 1956); assay: BSK_hDFCGF_EGFR: BioMAP Diversity Plus: hDFCGF Assay for Epidermal growth factor receptor (EGFR) Biomarker Activity (AID 2283057); conditions: primary human foreskin fibroblasts; actives raise or lower the signal
How it was run: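 EGFR levels by ELISA in human dermal fibroblast cultures, 24 h post-treatment, fitted bidirectionally versus DMSO. Parallel wells stained with sulforhodamine B to detect overt cytotoxicity.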

[4] = read-out: Interleukin-8 (IL8), CXCL8 (gene 3576); assay: BSK_hDFCGF_IL8: BioMAP Diversity Plus: hDFCGF Assay for Interleukin-8 (IL8) Biomarker Activity (AID 2283058); conditions: primary human foreskin fibroblasts; actives raise or lower the signal
How it was run: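 Cells used are human skin primary fibroblasts. Chemical is added, cultures run 24 h, then IL-8 is quantified by ELISA, and gain or loss versus DMSO control is fitted in both directions.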

[5] = BSK_hDFCGF_Proliferation: Cell Proliferation Assessment in the BioMAP Diversity Plus: hDFCGF Assay (AID 2283059); conditions: primary human foreskin fibroblasts;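 further: curves fitted for both rise and fall of signal versus DMSO baseline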
How it was run: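 Sub-confluent human foreskin fibroblast cultures receive test chemical […]. Relative cell number is quantified by sulforhodamine B staining (0.1%, after 10% TCA fixation) at 560 nm, with bidirectional fitting referenced to DMSO.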

[6] = BSK_hDFCGF_SRB: Viability Assessment in the BioMAP Diversity Plus: hDFCGF Assay (AID 2283061); conditions: primary human foreskin fibroblasts;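 further: cells exposed to compound for 24 h before the read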
How it was run: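 Readout is SRB absorbance at 560 nm, reflecting total protein in parallel cultures of human foreskin fibroblasts harvested 24 h after chemical dosing. Activity was fitted bidirectionally relative to DMSO.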

[7] = read-out: TIMP metallopeptidase inhibitor 1 (TIMP1), TIMP1 (gene 7076); assay: BSK_hDFCGF_TIMP1: BioMAP Diversity Plus: hDFCGF Assay for TIMP metallopeptidase inhibitor 1 (TIMP1) Biomarker Activity (AID 2283062); conditions: primary human foreskin fibroblasts; actives raise or lower the signal
How it was run: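 Human skin fibroblasts (primary), hDFCGF system; compound exposure 24 h; TIMP-1 by ELISA; bidirectional fit vs DMSO negative control; overt cytotoxicity by SRB in parallel wells.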

[8] = read-out: Monokine induced gamma interferon (MIG), CXCL9 (gene 4283); assay: BSK_hDFCGF_MIG: BioMAP Diversity Plus: hDFCGF Assay for Monokine induced gamma interferon (MIG) Biomarker Activity (AID 2283063); conditions: primary human foreskin fibroblasts; actives raise or lower the signal
How it was run: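 Chemicals were added to primary human foreskin fibroblast cultures, which were sampled 24 h later. MIG levels were then quantified by ELISA and responses fitted in both directions relative to DMSO.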

[9] = read-out: Matrix Metallopeptidase 1 (MMP1), MMP1 (gene 4312); assay: BSK_hDFCGF_MMP1: BioMAP Diversity Plus: hDFCGF Assay for Matrix Metallopeptidase 1 (MMP1) Biomarker Activity (AID 2283064); conditions: primary human foreskin fibroblasts; actives raise or lower the signal
How it was run: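 MMP1 levels quantified by ELISA 24 h after dosing human dermal fibroblast cultures, with parallel SRB total-protein staining for overt cytotoxicity. Data fitted in both directions against DMSO baseline.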

[10] = read-out: Vascular cell adhesion molecule 1 (VCAM1), VCAM1 (gene 7412); assay: BSK_hDFCGF_VCAM1: BioMAP Diversity Plus: hDFCGF Assay for Vascular cell adhesion molecule 1 (VCAM1) Biomarker Activity (AID 2283065); conditions: primary human foreskin fibroblasts; actives raise or lower the signal;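 on AC50: VCAM-1 protein level quantified by ELISA after 24 h chemical exposure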
How it was run: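 Human foreskin fibroblast primary cells, chemical exposure 24 h; VCAM-1 by ELISA; bidirectional fit, DMSO = negative control/baseline.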

[11] = read-out: Plasminogen activator inhibitor-1 (PAI1), SERPINE1 (gene 5054); assay: BSK_hDFCGF_PAI1: BioMAP Diversity Plus: hDFCGF Assay for Plasminogen activator inhibitor-1 (PAI1) Biomarker Activity (AID 2283066); conditions: primary human foreskin fibroblasts; actives raise or lower the signal
How it was run: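 PAI-1 levels in human dermal foreskin fibroblasts were quantified by ELISA 24 h after dosing, with gain or loss analysed against DMSO. Overt cytotoxicity was checked by sulforhodamine B total-protein staining in parallel cultures.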

[12] = read-out: Intercellular Adhesion Molecule 1 (ICAM1), ICAM1 (gene 3383); assay: BSK_KF3CT_ICAM1: BioMAP Diversity Plus: KF3CT Assay for Intercellular Adhesion Molecule 1 (ICAM1) Biomarker Activity (AID 2283067); conditions: primary human keratinocytes with fibroblasts; actives raise or lower the signal
How it was run: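 ICAM-1 levels are measured by ELISA 24 h after dosing a primary human co-culture of keratinocytes and foreskin fibroblasts. Activity in either direction is fitted relative to DMSO vehicle.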

[13] = read-out: Interferon-gamma inducible Protein 10 (IP10), CXCL10 (gene 3627); assay: BSK_KF3CT_IP10: BioMAP Diversity Plus: KF3CT Assay for Interferon-gamma inducible Protein 10 (IP10) Biomarker Activity (AID 2283068); conditions: primary human keratinocytes with fibroblasts; actives raise or lower the signal
How it was run: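 ELISA read-out of IP-10 after 24 h chemical dosing of human skin primary co-culture (keratinocytes, foreskin fibroblasts). Gain or loss of signal relative to DMSO, bidirectional curve fit.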

[14] = BSK_KF3CT_SRB: Viability Assessment in the BioMAP Diversity Plus: KF3CT Assay (AID 2283069); conditions: primary human keratinocytes with fibroblasts;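 further: read 24 h after compound addition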
How it was run: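 Cytotoxicity was gauged by SRB staining (0.1% SRB, 10% TCA fixation, 560 nm) of parallel cultures at 24 h. The cells were primary human skin keratinocytes co-cultured with fibroblasts, and activity was fitted in both directions against DMSO.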

[15] = read-out: Interleukin-1 alpha (IL1a), IL1A (gene 3552); assay: BSK_KF3CT_IL1a: BioMAP Diversity Plus: KF3CT Assay for Interleukin-1 alpha (IL1a) Biomarker Activity (AID 2283070); conditions: primary human keratinocytes with fibroblasts; actives raise or lower the signal
How it was run: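 IL-1a was detected by ELISA 24 h after chemical treatment of a co-culture of human skin keratinocytes and foreskin fibroblasts. Gain or loss of signal was fitted against the DMSO baseline.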

[16] = read-out: TIMP metallopeptidase inhibitor 2 (TIMP2), TIMP2 (gene 7077); assay: BSK_KF3CT_TIMP2: BioMAP Diversity Plus: KF3CT Assay for TIMP metallopeptidase inhibitor 2 (TIMP2) Biomarker Activity (AID 2283071); conditions: primary human keratinocytes with fibroblasts; actives raise or lower the signal
How it was run: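 TIMP-2 measured by ELISA at 24 h in human keratinocyte/fibroblast primary co-cultures exposed to chemicals. Both increases and decreases were fitted against DMSO. Parallel cultures were stained with SRB for total protein as an overt-cytotoxicity check.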

[17] = read-out: Transforming growth factor beta 1 (TGFb1), TGFB1 (gene 7040); assay: BSK_KF3CT_TGFb1: BioMAP Diversity Plus: KF3CT Assay for Transforming growth factor beta 1 (TGFb1) Biomarker Activity (AID 2283072); conditions: primary human keratinocytes with fibroblasts; actives raise or lower the signal
How it was run: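 ELISA quantifies TGF-b1 at 24 h post-dose in a primary human skin co-culture of keratinocytes and fibroblasts, with gain or loss judged against DMSO. Parallel SRB total-protein staining flags overt cytotoxicity.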

[18] = read-out: C-C motif chemokine 2 (Homo sapiens) (UniProt P13500); assay: BSK_KF3CT_MCP1: BioMAP Diversity Plus: KF3CT Assay for Monocyte Chemoattractant Protein 1 (MCP1/CCL2) Biomarker Activity (AID 2283073); conditions: primary human keratinocytes with fibroblasts; actives raise or lower the signal
How it was run: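 ELISA readout of MCP-1 after 24 h chemical dosing of a human skin primary co-culture of keratinocytes and foreskin fibroblasts. Activity was fitted in both directions against DMSO.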

[19] = read-out: Macrophage colony-stimulating factor (MCSF), CSF1 (gene 1435); assay: BSK_hDFCGF_MCSF: BioMAP Diversity Plus: hDFCGF Assay for Macrophage colony-stimulating factor (MCSF) Biomarker Activity (AID 2283060); conditions: primary human foreskin fibroblasts; actives raise or lower the signal
How it was run: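 Primary human foreskin fibroblasts dosed with chemical; 24 h later, M-CSF quantified by ELISA; curves fitted in both directions vs DMSO negative control.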

[20] = read-out: Matrix Metallopeptidase 9 (MMP9), MMP9 (gene 4318); assay: BSK_KF3CT_MMP9: BioMAP Diversity Plus: KF3CT Assay for Matrix Metallopeptidase 9 (MMP9) Biomarker Activity (AID 2283074); conditions: primary human keratinocytes with fibroblasts; actives raise or lower the signal;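 on AC50: MMP9 protein level quantified by ELISA in the co-culture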
How it was run: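 MMP-9 quantified by ELISA after 24 h chemical treatment of primary human skin keratinocyte/fibroblast co-cultures; gain or loss fitted against DMSO, with parallel SRB staining (0.1% SRB, 560 nm) for overt cytotoxicity.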

Measured: AC50

O=c1oc2ccccc2c(O)c1C(CC(O)c1ccc(-c2ccc(Br)cc2)cc1)c1ccccc1 (stereo not drawn)
active: [1] 5.57 µM | [2] 0.632 µM | [3] 4.73 µM | [5] 5.25 µM | [6] 5.28 µM | [8] 11.2 µM | [9] 6.12 µM | [10] 5.3 µM | [11] 5.32 µM | [12] 5.92 µM | [13] 8.62 µM | [14] 4.99 µM | [15] 5.57 µM | [16] 5.28 µM | [17] 5.23 µM | [18] 10 µM
inactive: [4] | [7]

Nc1c(Oc2ccccc2)cc(O)c2c1C(=O)c1ccccc1C2=O
active: [19] 10 µM | [10] 15.8 µM | [16] 0.549 µM
not listed: [8]
inactive: all other assays above

c1ccc2sc(SNC3CCCCC3)nc2c1
not listed: [8] | [20]
inactive: all other assays above

CC(C)(C)c1cc([N+](=O)[O-])cc(C(C)(C)C)c1O
active: [13] 0.0652 µM | [16] 20 µM | [18] 30.7 µM | [20] 11.3 µM
inactive: all other assays above

Cc1ccccc1OP(=O)(Oc1ccccc1C)Oc1ccccc1C
inactive: [2] | [4] | [12] | [17]
active: [1] 32.4 µM | [3] 11.8 µM | [5] 4.26 µM | [19] 7.75 µM | [6] 8.28 µM | [7] 11.7 µM | [8] 12.8 µM | [9] 12.7 µM | [10] 6.18 µM | [11] 6.03 µM | [13] 14.7 µM | [14] 20 µM | [15] 11.3 µM | [16] 5.54 µM | [18] 12.1 µM | [20] 5.56 µM

Oc1ccc(Cc2ccc(O)cc2)cc1
not listed: [8] | [17]
inactive: all other assays above
